# Results published in PubChem BioAssay (NCI).
# This is part of a sample that, as a whole, favours compounds with a hit. Of some 79,000 tested, about 15% had one in any assay. The source made the active and inactive calls. Rule as the data show it: active = growth inhibition above about 70%; inactive = the rest.
# Assay: NCI Yeast Anticancer Drug Screen. Data for the mlh1 rad18 strain (AID 175)
# Settings: S. cerevisiae mlh1 rad18 strain growth inhibition; at 50.0 µM (retest, dose inferred, filed as 5.0); active compounds read high
# Procedure, shortened: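 Cells of a genetically altered yeast strain, deficient in DNA damage repair, were treated with compound. Their growth was then compared with that of vehicle-treated cultures to give inhibition.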
row,Structure (SMILES),growth inhibition
1,NC(=O)NC(=O)N/N=C/c1ccc([N+](=O)[O-])o1,40% (inactive)
2,O=[N+]([O-])/C=C\c1csc2ccccc12,99% (active)
3,O=[N+]([O-])c1ccc2c(c1)CCc1ccccc1-2,89% (active)
4,CC1=C(C)CC2C(=O)C(C(O)CC(C)C)=CC(=O)C2C1 (stereo not given),97% (active)
5,CCC(=O)OC1CCC(C2CCCCC2)CC1 (stereo not given),10% (inactive)
6,Cc1cc(C2C(O)C(c3cc(C)on3)C2(C)O)no1 (stereo not given),17% (inactive)
7,CC(C)C(Sc1nc(-c2ccccc2)c(-c2ccccc2)[nH]1)C(=O)NN (stereo not given),96% (active)
8,C/C(=N\NC(=O)N/N=C(\C)c1ccccn1)c1ccccn1,-6% (inactive)
9,COC(=O)CCCCCCCCCCC(=O)O,2% (inactive)
10,CCCCCCCCCCCCNC(=O)C[n+]1cccc(C(N)=O)c1,85% (active)
11,Nc1ccccc1N=Cc1ccccc1O,80% (active)
12,N#Cc1c(-c2ccc(Cl)cc2)c2c(n(C3OC(CO)C(O)C(O)C3O)c1=S)CCCC2 (stereo not given),96% (active)
13,CC(C)(C)CC(C)(C)N[P+](NC(C)(C)CC(C)(C)C)(NC(C)(C)CC(C)(C)C)NC(C)(C)CC(C)(C)C,98% (active)
14,CC(=O)OC1C(OC(C)=O)C2C(C)CC3OC(=O)C(C)C3CC2(C)C1OC(C)=O (stereo not given),81% (active)
15,NNC(=O)c1ccc(N)cc1O,-4% (inactive)
16,Nc1ccc2c(c1)C(=O)c1ccccc1-2,25% (inactive)
17,Cc1cn(C(C#N)=C(C#N)C#N)c2ccccc12,16% (inactive)
18,FC(F)(F)COP1(OCC(F)(F)F)=NP(OCC(F)(F)F)(OCC(F)(F)F)=NP(c2ccccc2)(c2ccccc2)=N1,0% (inactive)
19,O=c1oc(-c2ccccc2Br)ns1,99% (active)
20,CC(=O)N1C(C(=O)NNc2ccccc2)CSC1c1ccccc1 (stereo not given),96% (active)

row,Structure (SMILES),growth inhibition
1,O=[N+]([O-])/C=C/c1cc2c(ccc3ccccc32)[nH]1,97% (active)
2,CN(C)CCCC1(c2ccccc2)SC(C)(C)c2ccc(Cl)cc21 (stereo not given),56% (inactive)
3,O=c1[nH]c2ccccc2c2oc3ccccc3c12,94% (active)
4,O=C(c1ccccc1)c1cn(/N=C\c2ccccc2)c(=O)nc1-c1ccccc1,95% (active)
5,Cc1ccc(S(=O)(=O)OCCc2ccc(Cl)cc2)cc1,-12% (inactive)
6,COC(=O)CC1(O)c2cc(OC)c3cccc(OC)c3c2CCC1(C)C(=O)OC (stereo not given),98% (active)
7,CC(C)CC(NC(=O)SCc1ccccc1)C(=O)O (stereo not given),24% (inactive)
8,COc1ccc(/C=C/c2ccnc3ccccc23)cc1,98% (active)
9,N#CC1=C(N)OC(/C=C/c2ccccc2)=C(C#N)C1c1ccccc1 (stereo not given),86% (active)
10,COc1ccc(C(=O)C(CN2CCOCC2)CN2CCOCC2)cc1,-2% (inactive)
11,N/N=C(/N)SCCCCCCCCCCS/C(N)=N/N,39% (inactive)
12,OC(CBr)C[n+]1cccc2cc(Cl)ccc21 (stereo not given),-2% (inactive)
13,O=C(O)C1C(C(=O)Nc2ccc3c(c2)Cc2ccccc2-3)C2(Cl)C(Cl)=C(Cl)C1(Cl)C2(Cl)Cl (stereo not given),99% (active)
14,CSc1nc(COC(=O)NC(C)C)c(COC(=O)NC(C)C)n1-c1ccccc1,-6% (inactive)
15,CC(C)C[NH-].CC(C)C[NH-].[Cl][Pt+2]([Cl])([Cl])[Cl],98% (active)
16,c1ccc(N=c2sc3ccccc3sc2=Nc2ccccc2)cc1,56% (inactive)
17,[Cl-].[La+3].[O-]/N=C(\c1ccccc1)c1ccccn1.[O-]/N=C(\c1ccccc1)c1ccccn1.[O-]/N=C(\c1ccccc1)c1ccccn1,68% (inactive)
18,Clc1ccc(SSN2CCCCC2)cc1,84% (active)
19,CCC(O)C(O)(c1ccccc1)c1nc2ccccc2s1 (stereo not given),15% (inactive)
20,ONC(=Nc1cccc2ccccc12)C(=Nc1cccc2ccccc12)NO,91% (active)
